The values that follow come from PubChem BioAssay AID2588 (National Center for Advancing Translational Sciences (NCATS), 2010).

Inconclusive results are not listed. A call without a number means that no potency is given here. Activity calls are given as the source filed them. The call rests on the fitted dose curve; in most records, active means well fitted inhibition curve with a large enough effect; inconclusive means small, poorly fitted or top-dose-only effect, or effect the other way; inactive means flat fitted curve, though single readings scatter.

Sequence of Lysosomal acid glucosylceramidase (Homo sapiens) (P04062 whole entry, looked up): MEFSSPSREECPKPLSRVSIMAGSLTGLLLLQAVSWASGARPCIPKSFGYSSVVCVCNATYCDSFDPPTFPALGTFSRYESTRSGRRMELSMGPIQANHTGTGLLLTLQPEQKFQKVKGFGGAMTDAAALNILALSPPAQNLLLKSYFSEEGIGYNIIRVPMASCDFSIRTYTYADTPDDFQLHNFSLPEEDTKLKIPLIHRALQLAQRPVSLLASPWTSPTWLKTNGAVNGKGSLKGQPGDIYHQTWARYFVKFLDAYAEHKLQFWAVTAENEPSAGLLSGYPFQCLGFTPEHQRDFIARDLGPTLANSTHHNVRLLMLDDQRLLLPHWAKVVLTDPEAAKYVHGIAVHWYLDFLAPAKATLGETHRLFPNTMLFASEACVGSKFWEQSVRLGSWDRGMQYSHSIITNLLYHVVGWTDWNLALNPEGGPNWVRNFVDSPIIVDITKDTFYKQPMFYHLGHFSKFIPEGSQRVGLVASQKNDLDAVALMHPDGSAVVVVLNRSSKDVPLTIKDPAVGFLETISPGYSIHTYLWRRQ

The target of this test is Lysosomal acid glucosylceramidase (Homo sapiens) (UniProt P04062). Description: qHTS Assay for Inhibitors and Activators of N370S glucocerebrosidase as a Potential Chaperone Treatment of Gaucher Disease: Activity in Non-Mutant Spleen Homogenate Using a Red Fluorescent Substrate. Particulars: red fluorogenic substrate GCase activity; series mostly up to 50.2 µM. An excerpt:
NIH Chemical Genomics Center [NCGC]
NIH Molecular Libraries Probe Production Centers Network [MLPCN]
Assay Submitter (PI): Wei Zheng
Glucocerebrosidase (GC) catalyzes the hydrolysis of beta-glucocerebroside to glucose and ceramide in lysosomes. Mutations in the glucocerebrosidase gene result in Gaucher disease, an autosomal recessive lysosomal storage disorder. Many of the mutations encountered in patients with Gaucher disease are missense alterations that may cause misfolding, decreased stability and/or mistrafficking of this lysosomal protein. […] These inhibitors include iminosugar analogs and three non-iminosugar inhibitors identified from a previous HTS of 62,000 compounds with the wild type recombinant enzyme. However, the enhancement of enzyme activity by the chaperone action of an enzyme inhibitor must be balanced against the direct inhibition of the enzyme. An enzyme activator could also function as a chaperone by binding to the enzyme and helping to correct its misfolding and mistrafficking. While activators for GC have not yet been identified, they may have better therapeutic potential than inhibitors. Therefore the discovery and development of chemical activators may provide a new strategy for the chaperone therapy.
We have optimized a new assay using N370S mutant GC derived from the spleen of a Gaucher patient. […] In addition, the MLPCN compound library has expanded, which increases the chance of finding new and better probes.
This confirmation assay tests for compound activity in spleen homogenate containing wildtype enzyme using an alternate resorufin-based substrate.
NCGC Assay Protocol Summary:
This is a fluorogenic enzyme assay with resorufin-beta-D-glucopyranoside as the substrate and wildtype glucocerebrosidase from human spleen homogenate as the enzyme preparation. Upon the hydrolysis of this fluorogenic substrate, the resulting product, […] which can be detected by a standard fluorescence plate reader. Data were normalized to the controls for basal activity (without enzyme) and 100% activity (with enzyme). The AC50 values were determined from concentration-response data modeled with the standard Hill equation.
Assay buffer: 50 mM citric acid (titrated with potassium phosphate to pH 5.0), 100 mM potassium chloride, 10 mM sodium chloride, 1 mM magnesium chloride, 0.01% Tween-20.
1536-well assay protocol:
(1) Add 2 ul/well of spleen homogenate (27 ug final)
(2) Add 23 nL compounds in DMSO solution. The final titration was 0.5 nM to 58 uM.
(3) Add 2 ul of substrate (1 mM final)
(4) Incubate at 37C for 40 min.
(5) Add 2 ul stop solution (1M NaOH and 1M Glycine mixture, pH 10)
(6) Detect the assay plate in a ViewLux plate reader (PerkinElmer) with Ex=365 nm and Em=440nm.
Keywords: Glucocerebrosidase, beta-glucosidase, Gaucher Disease, pharmacological chaperone, chaperone therapy, high throughput screening, glucocerebrosidase inhibitor, MLSMR, MLSCN, NIH Roadmap, qHTS and NCGC
(qHTS replaces the single test concentration by a dilution series.)
For the compound `COc1ccc(S(=O)(=O)N2CCN(c3nc(-c4cccs4)nc4ccccc34)CC2)cc1OC`, the Potency is 224 nM (active). For `Cc1cc(N2CCCCC2)nc2ccc(NC(=O)C3CCC(C)CC3)cc12` (stereo not given), the Potency was 7940 nM (active). As for `CCCNC(=O)COC(=O)c1ccccc1OCC(=O)Nc1ccc(Br)cc1`, the Potency result was “inactive”. For the compound `N#Cc1ccccc1Sc1ccccc1C(=O)OCC(=O)NC12CC3CC(CC(C3)C1)C2`, the Potency result is “inactive”. Turning to `Cc1cc(N2CCN(c3ncccn3)CC2)nc2ccc(NC(=O)C3CCC(C)CC3)cc12` (stereo not given), the Potency was 11200 nM (active). `Nc1nc(-c2ccccc2)c(N=Nc2ccc(Cl)cc2)s1`: the Potency entry is “inactive”.

For the compound `O=S(=O)(c1ccccc1Br)N1CCN(c2nc(-c3cccs3)nc3ccccc23)CC1`, the Potency was 562 nM (active). For the compound `c1ccc2c(NCC3CCCO3)nc(N3CCOCC3)nc2c1` (stereo not given), the Potency entry was “inactive”. On to `O=C(Nc1nccs1)c1ccc(NS(=O)(=O)c2ccc(Cl)cc2)cc1`, for which the Potency entry was “inactive”.

`O=S(=O)(c1ccc2c(c1)CCCC2)N1CCN(c2nc(-c3cccs3)nc3ccccc23)CC1`: the Potency is 282 nM (active). Take `Cc1cc(C)n2ncc(C(=O)Nc3cccc(O)c3)c2n1`: the Potency result is “inactive”. In the case of `CCN(CC)c1cc(C)c2cc(NC(=O)C3CCC(C)CC3)ccc2n1` (stereo not given), the Potency was 15800 nM (active). Consider `O=S(=O)(c1ccccc1F)N1CCN(c2nc(-c3cccs3)nc3ccccc23)CC1`, for which the Potency was 501 nM (active). In the case of `O=S(=O)(c1ccc(OC(F)(F)F)cc1)N1CCN(c2nc(-c3cccs3)nc3ccccc23)CC1` it was 3980 nM (active). In the case of `COc1cc(OC)cc(C(=O)N[C@H](C(=O)OCC(=O)Nc2cccc(F)c2)C(C)C)c1`, the Potency entry was “inactive”. In the case of `COc1ccc(Nc2nc(-c3cccs3)nc3ccccc23)cc1` it was 1410 nM (active). Turning to `Cc1ccc(Cl)cc1NC(=O)c1ccccc1OCC(=O)Nc1ccc(Cl)cc1`, the Potency entry was “inactive”.

Consider `COC(=O)c1ccccc1NC(=O)c1ccc2c(c1)C(=O)N(Cc1ccccc1)C2=O`, for which the Potency result is “inactive”.

With `CC(=O)Nc1ccc(NC(=O)COc2ccccc2C(=O)Nc2cccc(Cl)c2Cl)cc1`, the Potency entry was “inactive”. For the compound `Cc1cc(N2CCOCC2)nc2ccc(NC(=O)C3CCC(C)CC3)cc12` (stereo not given), the Potency was 2820 nM (active). `Cc1cc(C)cc(N(CC(=O)NC2CCC(C)CC2)S(=O)(=O)c2c(C)[nH]c(=O)[nH]c2=O)c1` (stereo not given): the Potency is 398 nM (active). With `CCOc1ccccc1NC(=O)CN(c1ccc(C)cc1)S(=O)(=O)c1c(C)noc1C`, the Potency entry was “inactive”.

Turning to `CCCC1CCC(C(=O)Nc2ccc3nc(N4CCOCC4)cc(C)c3c2)CC1` (stereo not given), the Potency was 447 nM (active). Regarding `N#Cc1ccc(S(=O)(=O)N2CCN(c3nc(-c4cccs4)nc4ccccc34)CC2)cc1`, the Potency was 794 nM (active). Take `Clc1ccccc1-c1nccc(NCc2ccccc2)n1`: the Potency is 3980 nM (active).

Turning to `O=C(Nc1cnn(Cc2ccc(F)cc2)c1)c1cnn2c(C(F)F)cc(-c3ccccc3)nc12`, the Potency entry is “inactive”. On to `O=S(=O)(c1ccccc1C(F)(F)F)N1CCN(c2nc(-c3ccccc3)nc3ccccc23)CC1`, for which the Potency was 1000 nM (active). In the case of `CCOc1ccc(N(CC(=O)NC2CCCCCC2)S(=O)(=O)c2c(C)[nH]c(=O)[nH]c2=O)cc1` it was 1410 nM (active); in that of `COc1ccc(S(=O)(=O)N2CCN(c3nc(-c4ccccc4)nc4ccccc34)CC2)cc1`, 2510 nM (active); in that of `COc1cccc(NC(=O)CSc2nc3ccccc3c(=O)n2Cc2cccs2)c1`, “inactive”. Regarding `O=S(=O)(c1ccccc1)N1CCN(c2nc(-c3ccc(F)cc3)nc3cc(Cl)ccc23)CC1`, the Potency result is “inactive”. As to `O=C(Nc1ccccc1)c1ccc(NS(=O)(=O)c2ccccc2)cc1`, the Potency entry is “inactive”. In the case of `S=C(NCCCc1cnc[nH]1)NCCCN(Cc1ccc(Cl)c(Cl)c1)c1ccc(Br)cn1`, the Potency was 1000 nM (active). For `CCC(C)NC(=O)COC(=O)c1ccccc1OCC(=O)Nc1ccc(Br)cc1` (stereo not given), the Potency entry was “inactive”. As to `Cc1ccc(-c2nc(N3CCN(S(=O)(=O)c4ccc(F)cc4)CC3)c3ccc(Cl)cc3n2)cc1`, the Potency entry is “inactive”. Consider `N=c1c2c(-c3ccccc3)c(-c3ccccc3)n(Cc3ccco3)c2ncn1CCCn1ccnc1`, for which the Potency was 12600 nM (active). As for `O=C(COc1ccccc1C(=O)c1cnn(-c2ccccc2)c1)Nc1ccccc1`, the Potency result was “inactive”. On to `COc1cc2c(cc1NC(=O)COC(=O)[C@@H](NC(=O)c1ccccc1)C(C)C)oc1ccccc12`, for which the Potency result is “inactive”. In the case of `O=S(=O)(c1ccccc1C(F)(F)F)N1CCN(c2nc(-c3cccs3)nc3ccccc23)CC1`, the Potency is 224 nM (active).

Regarding `CCCCNC(=O)c1ccc(NS(=O)(=O)c2ccccc2)cc1`, the Potency result is “inactive”.
